Reference: PubChem BioAssay (EPA / NIEHS)
Values joined by “and” are separate entries in the source; they are usually repeats but may differ in a detail not shown here. Equal entries are not always repeated. Records with an inconclusive call do not appear. Active and inactive are the calls of the source. How the source made its calls, unless noted: active means hit-call score of the fitted dose curve at least 0.9, where 1 is the maximum; inactive means score below 0.9.

Tests used:
[1] = CCTE_Deisenroth_5AR_NBTE_donor: CCTE's 5alpha-reductase NanoBRET Target Engagement Assay […], Deisenroth Lab (AID 2284319); conditions: actives raise or lower the signal
Method in brief: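 HEK293T cells were reverse transfected with an SRD5A2-NanoLuc vector for 20 h, exposed to test chemical (8 points, 10 nM - 29.9 uM) for 3 h, then testosterone tracer for 2 h more. Donor luminescence (460 nm) was read; bidirectional fit versus DMSO.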

[2] = CCTE_Deisenroth_5AR_NBTE_acceptor: CCTE's 5alpha-reductase NanoBRET Target Engagement Assay - Autofluorescence Screen, Deisenroth Lab (AID 2284321); conditions: actives raise or lower the signal;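 further: compound fluorescence in the acceptor channel under 460 nm excitation flags autofluorescence artifacts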
Method in brief: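 Autofluorescence counter-screen: chemicals at an assumed nominal 100 uM in DMSO were scanned in three independent runs with 460 nm excitation. Gain or loss of acceptor signal was fitted bidirectionally against DMSO.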

SRD5A2 (gene 6716) = assay: CCTE_Deisenroth_5AR_NBTE_ratio: CCTE's 5alpha-reductase NanoBRET Target Engagement Assay - Ratio, Deisenroth Lab (AID 2284322); conditions: actives raise or lower the signal
Method in brief: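 Reverse-transfect HEK293T with pNLF1-C-SRD5A2, express 20 h. Pre-incubate cells with chemical 3 h (8-point series, 10 nM - 29.9 uM, duplicate). Add testosterone tracer, 2 h more. Add substrate/inhibitor, read donor and acceptor emission.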

[3] = IUF_NPC2-5_viability_120hr: Viability Assessment at 120 hours in the Leibniz Research Institute for Environmental Medicine (IUF) Neural Progenitor Cell Migration and Differentiation Assay (NPC2-5) (AID 2284312)
Method in brief: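 Human fetal neural progenitor spheres (0.3 mm) plated on poly-D-lysine/laminin in N2 differentiation medium, exposed 120 h with half-medium refresh at day 3. Viability by alamar blue resazurin fluorescence; 7 concentrations, DMSO max 0.1%.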

[4] = TAMU_PeakParms_SingleDonor1434_Asystole: Texas A&M University (TAMU) 1.5-hr Human Induced Pluripotent Stem Cell (iPSC)-derived Cardiomyocytes Calcium (Ca+2) Flux Assay for Cardiotoxicity: Asystole (quiescence of beating) (AID 2284328; active means hit-call score of the fitted dose curve at least 0.9, where 1 is the maximum)
Method in brief: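 Donor 1434 iPSC-cardiomyocytes exposed 90 min at 37C, 5% CO2, to 0.2, 1, 10 and 100 uM in 0.5% DMSO. Ca2+ dye fluorescence gave average peak frequency; POD is EC95, a 95% beat-rate drop versus controls.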

[5] = test system: Brachyury (BRA) Protein Expression, Deisenroth Lab, TBXT (gene 6862); assay: CCTE_Deisenroth_DEVTOX-GLR_legacy_Bra: (Legacy) CCTE's DevTox GLR-Endo Assay Evaluation of Brachyury (BRA) Protein Expression, Deisenroth Lab (AID 2284329)
Method in brief: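 RUES2-GLR human pluripotent cells are differentiated for 48 h and receive two chemical exposures 24 h apart, at 10 concentrations from 1 nM to 200 uM. Cells are fixed, nuclei stained and imaged. Bra+ cells are those with mean Bra intensity over 5x BMAD above the pluripotent control median, expressed as a percentage of cell count, after subtracting the 0.2% DMSO control median.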

[6] = CCTE_Deisenroth_DEVTOX-GLR_legacy_CellCount: (Legacy) Viability Assessment in CCTE's DevTox GLR-Endo Assay, Deisenroth Lab (AID 2284331); conditions: actives raise or lower the signal
Method in brief: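 RUES2-GLR human pluripotent cells were seeded 24 h, then differentiated 48 h with two compound doses at 24 h intervals (10-point, 1 nM - 200 uM). Fixed nuclei were imaged and counted; bidirectional fitting versus 0.2% DMSO.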

[7] = IUF_NPC1_cytotoxicity_72hr: Cytotoxicity Assessment at 72 hours in the Leibniz Research Institute for Environmental Medicine (IUF) Neural Progenitor Cell Proliferation Assay (NPC1) (AID 2284332; active means hit-call score of the fitted dose curve at least 0.9, where 1 is the maximum;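 further: rising LDH signal means more cytotoxicity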)
Method in brief: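 Single human fetal cortex neural progenitor spheres (GW 16-19, 0.25-0.35 mm) in EGF/FGF proliferation medium were exposed to compound for 72 h at 37C without renewal. Medium LDH release was read as resorufin fluorescence and fitted as gain-of-signal.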

[8] = test system: SRY-box transcription factor 17 (SOX17) Protein Expression, Deisenroth Lab, SOX17 (gene 64321); assay: CCTE_Deisenroth_DEVTOX-GLR_legacy_Sox17: (Legacy) CCTE's DevTox GLR-Endo Assay Evaluation of SRY-box transcription factor 17 (SOX17) Protein Expression, Deisenroth Lab (AID 2284341); conditions: actives raise or lower the signal
Method in brief: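 Percent SOX17-positive cells, scored by high-content imaging as mean intensity exceeding pluripotent-control median by 5x BMAD, divided by cell count. Human RUES2-GLR endoderm differentiation, 48 h, two exposures 24 h apart, 1 nM–200 uM; DMSO-referenced bidirectional fitting.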

[9] = CCTE_Mundy_HCI_iCellGluta_NOG_NeuriteLength: CCTE's Neurite Outgrowth Assay in iCellGluta cells for Neurite Length, Mundy Lab (AID 2284318; active means hit-call score of the fitted dose curve at least 0.9, where 1 is the maximum)
Method in brief: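 Automated high-content imaging of betaIII-tubulin (Alexa Fluor-488) and Hoechst-stained cells gave neurite length, normalized to the DMSO baseline.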

[10] = CCTE_Mundy_HCI_iCellGluta_NOG_NeuronCount: CCTE's Neurite Outgrowth Assay in iCellGluta cells for Neuron Count, Mundy Lab (AID 2284340; active means hit-call score of the fitted dose curve at least 0.9, where 1 is the maximum;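 further: cells fixed about 48 h after compound addition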)
Method in brief: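 Neuron count read by automated high-content imaging of Hoechst 33342 and betaIII-tubulin/Alexa Fluor-488 labelling in human iPSC glutamatergic neurons. Activity fitted relative to DMSO.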

TTR (gene 7276) = assay: CCTE_GLTED_hTTR_0.5uM: CCTE's human Transthyretin (hTTR) Inhibition Assay, with 0.5uM TTR, Great Lakes Toxicology and Ecology Division (GLTED) Lab (AID 2284320)
Method in brief: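 Cell-free displacement assay in which human TTR at 0.5 uM was incubated with test chemical for 2 h. Displacement of the ANSA probe was read by fluorescence at 380 nm excitation/475 nm emission. Loss of signal was fitted in the positive direction versus DMSO.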

IYD (gene 389434) = assay: CCTE_GLTED_hIYD: CCTE's human Iodotyrosine Deiodinase (xIYD) Inhibition Assay, Great Lakes Toxicology and Ecology Division (GLTED) Lab (AID 2284317; active means hit-call score of the fitted dose curve at least 0.9, where 1 is the maximum;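 further: cell-free human IYD enzyme made in baculovirus insect cells; iodide freed from monoiodotyrosine measured by cerium arsenite color change at 420 nm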)
Method in brief: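 Human IYD expressed in a baculovirus-insect cell system was incubated 3 h with monoiodotyrosine and test chemical. Released iodide, separated on Dowex columns, was quantified by the Sandell-Kolthoff reaction at 420 nm; plates were normalized to MNT and DMSO/NaOH controls.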

[11] = VALA_TUBIPS_Agonist_TubuleLength: VALA Sciences human iPS-derived Endothelial Tubule Formation (TUBIPS) Agonism Assay (AID 2284311; active means hit-call score of the fitted dose curve at least 0.9, where 1 is the maximum)
Method in brief: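 Human iPS-derived endothelial cells were exposed to compound for 72 h. Tubule formation was imaged by high-content fluorescence and scored as gain of signal relative to DMSO vehicle (agonist mode).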

[12] = VALA_TUBIPS_Antagonist_TubuleLength: VALA Sciences human iPS-derived Endothelial Tubule Formation (TUBIPS) Antagonist Assay (AID 2284313; active means hit-call score of the fitted dose curve at least 0.9, where 1 is the maximum)
Method in brief: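 Cells grown 3 days with 10 ng/ml VEGF, then exposed to compounds in VEGF medium for another 3 days. After fixation, nuclear stain and CD31 immunofluorescence imaging gave mean total tubule length against 0.1% DMSO; suramin (100 uM) inhibition control.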

[13] = VALA_MIGHUV2_WoundArea: VALA Sciences human Umbilical Vein Endothelial Cell Migration (MIGHUV) Assay, Area of Scratch Wound after Recovery (AID 2284316; active means hit-call score of the fitted dose curve at least 0.9, where 1 is the maximum)
Method in brief: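 HUVEC seeded at 9000 cells/well, scratched after 24 h; test chemical added within 30 min, 6-point concentration response in triplicate (0.1% DMSO vehicle). After 24 h wound recovery, cells fixed and Hoechst-stained nuclei in wound area imaged; Cytochalasin D reference control.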

[14] = VALA_TUBIPS_Antagonist_CellCount: Viability Assessment in the VALA Sciences human iPS-derived Endothelial Tubule Formation (TUBIPS) Antagonism Assay (AID 2284335; active means hit-call score of the fitted dose curve at least 0.9, where 1 is the maximum)
[15] = VALA_MIGHUV1_ScratchOnly_WoundArea: VALA Sciences human Umbilical Vein Endothelial Cell Migration (MIGHUV) Assay, Area of Scratch Wound Inhibited Recovery (AID 2284336; active means hit-call score of the fitted dose curve at least 0.9, where 1 is the maximum)
Method in brief: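 HUVEC monolayers (9000 cells/well) were scratched after 24 h, dosed within 30 min (six concentrations, triplicate, 0.1% DMSO), allowed 24 h recovery, then fixed. Hoechst-stained nuclei in the wound imaged; cytochalasin D as reference.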

[16] = VALA_TUBHUV_Agonist_TubuleLength: VALA Sciences human Umbilical Vein Endothelial Tubule Formation (TUBHUV) Agonism Assay (AID 2284337; active means hit-call score of the fitted dose curve at least 0.9, where 1 is the maximum)
Method in brief: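 HUVEC co-cultured with fibroblasts (1:3) 3 days in 10 ng/ml VEGF, then 3 days with compound plus VEGF; 0.1 % DMSO neutral control. Fixed, nuclear and CD31 stained; tubule length by fluorescence imaging.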

[17] = VALA_TUBIPS_Agonist_CellCount: Viability Assessment in the VALA Sciences human iPS-derived Endothelial Tubule Formation (TUBIPS) Agonism Assay (AID 2284338; active means hit-call score of the fitted dose curve at least 0.9, where 1 is the maximum)

## CCCCCCc1ccc(N)cc1
[1]
  outcome: inactive
[2]
  outcome: inactive
SRD5A2 (gene 6716)
  AC50: 50 µM (active)

## CC(=O)Nc1ccc(O)cc1
[3]
  outcome: inactive
[4]
  outcome: inactive
[5]
  outcome: inactive
[6]
  outcome: inactive
[7]
  outcome: inactive
[8]
  outcome: inactive

## CC(C)c1c(C(=O)Nc2ccccc2)c(-c2ccccc2)c(-c2ccc(F)cc2)n1CC[C@@H](O)C[C@@H](O)CC(=O)O
[3]
  outcome: inactive
[9]
  AC50: 0.0462 µM (active)
[7]
  outcome: inactive
[10]
  AC50: 10.1 µM (active)

## O=C(O)CCC(F)(F)C(F)(F)C(F)(F)C(F)(F)C(F)(F)C(F)(F)F
TTR (gene 7276)
  AC50: 3.66 µM (active)

## C=CC(=O)OCCC(F)(F)C(F)(F)C(F)(F)C(F)(F)C(F)(F)C(F)(F)C(F)(F)C(F)(F)F
[9]
  outcome: inactive
[10]
  outcome: inactive

## CCc1ccccc1O
[1]
  outcome: inactive
[2]
  outcome: inactive
SRD5A2 (gene 6716)
  outcome: inactive

## O=C(O)CCC(F)(F)C(F)(F)C(F)(F)C(F)(F)C(F)(F)F
TTR (gene 7276)
  AC50: 3.12 µM (active)

## COc1cc([N+](=O)[O-])ccc1N
[1]
  outcome: inactive
[2]
  outcome: inactive
SRD5A2 (gene 6716)
  AC50: 50 µM (active)

## NC(=NCCCCCCN=C(N)/N=C(\N)Nc1ccc(Cl)cc1)/N=C(\N)Nc1ccc(Cl)cc1
IYD (gene 389434)
  AC50: 54.7 µM (active)
[2]
  AC50: 50 µM (active)
SRD5A2 (gene 6716)
  AC50: 81 µM (active)

## CCCCCCCCCCCCOC(=O)c1cc(O)c(O)c(O)c1
IYD (gene 389434)
  AC50: 22.9 µM (active)

## O=C(CCCN1CCC(O)(c2ccc(Cl)cc2)CC1)c1ccc(F)cc1
[11]
  outcome: inactive
[3]
  outcome: inactive
[12]
  outcome: inactive
[13]
  outcome: inactive
[7]
  outcome: inactive
[14]
  outcome: inactive
[15]
  outcome: inactive
[16]
  outcome: inactive
[17]
  outcome: inactive

## OCC(F)(F)C(F)(F)C(F)(F)C(F)(F)C(F)(F)C(F)(F)C(F)(F)C(F)(F)C(F)(F)C(F)(F)C(F)(F)F
[9]
  outcome: inactive
[10]
  AC50: 1.55 µM (active)

## O=C(Nc1ccc(Cl)c(Cl)c1)c1cc(Cl)cc(Cl)c1O
IYD (gene 389434)
  AC50: 77.4 µM (active)

## O=P(O)(O)CCC(F)(F)C(F)(F)C(F)(F)C(F)(F)C(F)(F)C(F)(F)F
[9]
  outcome: inactive
TTR (gene 7276)
  AC50: 6.47 µM (active)
[10]
  outcome: inactive

## O=C(O)C(F)(F)OC(F)(F)C(F)(F)OC(F)(F)C(F)(F)OC(F)(F)C(F)(F)C(F)(F)C(F)(F)F
IYD (gene 389434)
  AC50: 93.2 µM (active)
TTR (gene 7276)
  AC50: 1.11 µM (active)

## O=P(O)(O)CCC(F)(F)C(F)(F)C(F)(F)C(F)(F)C(F)(F)C(F)(F)C(F)(F)C(F)(F)F
IYD (gene 389434)
  outcome: inactive
[9]
  outcome: inactive
TTR (gene 7276)
  AC50: 2.24 µM (active)

## O=C(CC(=O)C(F)(F)C(F)(F)C(F)(F)F)c1cccs1
[9]
  outcome: inactive
TTR (gene 7276)
  AC50: 0.193 µM (active)

## CCCCc1oc2ccccc2c1C(=O)c1cc(I)c(OCCN(CC)CC)c(I)c1
[1]
  outcome: inactive
[2]
  outcome: inactive
SRD5A2 (gene 6716)
  outcome: inactive
[5]
  AC50: 19.8 µM (active)
[6]
  AC50: 18.2 µM (active)
[8]
  AC50: 20.8 µM (active)

## O=C1OC2(c3ccccc31)c1cc(I)c(O)c(I)c1Oc1c2cc(I)c(O)c1I
[1]
  AC50: 2.23 µM (active)
[2]
  AC50: 1.79 µM (active)
SRD5A2 (gene 6716)
  AC50: 6 µM (active)

## Cc1cc(Cc2cc(C)cc(C(C)(C)C)c2O)c(O)c(C(C)(C)C)c1
IYD (gene 389434)
  AC50: 24.2 µM (active)

## CCCCCCCCCCCC
IYD (gene 389434)
  AC50: 38.4 µM (active)
[1]
  outcome: inactive
[2]
  outcome: inactive
SRD5A2 (gene 6716)
  outcome: inactive

## CN(Cc1cnc2nc(N)nc(N)c2n1)c1ccc(C(=O)N[C@@H](CCC(=O)O)C(=O)O)cc1
[6]
  AC50: 0.359 µM (active)
[8]
  outcome: inactive

## O=C1NS(=O)(=O)c2ccccc21
[3]
  outcome: inactive
[9]
  outcome: inactive
[4]
  outcome: inactive
[5]
  outcome: inactive
[6]
  outcome: inactive
[7]
  outcome: inactive
[8]
  outcome: inactive

## CCCCCCCCCCCCOS(=O)(=O)O
[1]
  AC50: 50 µM (active)
[2]
  AC50: 44.8 µM (active)
SRD5A2 (gene 6716)
  AC50: 83.9 µM (active)

## Oc1c(Cl)cc(Cl)cc1Sc1cc(Cl)cc(Cl)c1O
IYD (gene 389434)
  AC50: 56.9 µM (active) and 88.2 µM (active) and 100 µM (active)

## CN(C)CCOC(c1ccccc1)c1ccccc1
[6]
  AC50: 63.9 µM (active)
[8]
  AC50: 58.1 µM (active)
